Most compounds without a hit are left out; they make up all but 8% or so of the library.
RORg inh: ROR gamma (mouse) transcription inhibition; AID 2551; P51450; Drosophila S2 Gal4-RORgamma UAS-luciferase reporter, 20 h; Potency, µM (series often up to 53.6 µM), actives largely listed as inhibitors; 5.4% of 310,000 active; further: nearly all actives have a fitted effect of over 60% in size
Target sequence (P51450 whole entry, looked up, the tested form may be a part): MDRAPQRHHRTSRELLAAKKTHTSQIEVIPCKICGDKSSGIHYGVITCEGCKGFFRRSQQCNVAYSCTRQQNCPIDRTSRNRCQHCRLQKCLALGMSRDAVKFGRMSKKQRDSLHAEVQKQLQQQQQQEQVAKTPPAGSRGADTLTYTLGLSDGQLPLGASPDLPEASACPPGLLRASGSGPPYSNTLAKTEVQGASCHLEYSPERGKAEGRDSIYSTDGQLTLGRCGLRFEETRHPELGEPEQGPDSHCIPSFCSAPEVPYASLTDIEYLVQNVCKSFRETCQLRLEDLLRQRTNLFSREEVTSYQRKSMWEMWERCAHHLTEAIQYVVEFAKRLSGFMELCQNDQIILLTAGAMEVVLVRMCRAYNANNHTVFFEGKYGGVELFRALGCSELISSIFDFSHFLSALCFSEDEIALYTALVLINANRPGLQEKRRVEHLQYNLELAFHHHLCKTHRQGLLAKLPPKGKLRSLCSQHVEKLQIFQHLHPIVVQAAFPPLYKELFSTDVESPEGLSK
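Using a luciferase readout, inhibitors were identified by reduced reporter activity in Drosophila cells coexpressing a copper-inducible Gal4–ROR gamma fusion and UAS-driven Photinus luciferase, incubated 20 hr after 700 uM copper sulfate.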
Coupling enz: counter-screen for Giardia aldolase inhibitors: coupling enzyme system; coupling enzyme system counterscreen, AmpLite Red fluorescence; activity change, negative = inhibition, % at 58.2 µM, hits read low; 0.67% of 290,000 active; AID 2472; in the data active means activity change below about -30%
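Final compound at 57.5 uM, incubated 10 min at RT with coupling enzyme reagent (glyceraldehyde-3-phosphate), then 20 min with substrate and AmpLite Red detection. Fluorescence read at 525/598 nm; tests interference with the coupling assay, not aldolase inhibition.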
Gal4-VP16 FLuc: inhibits Gal4-VP16 luciferase reporter, ROR gamma counter-screen; Drosophila S2 Gal4-VP16 UAS-luciferase, luminescence, 20 h; Potency, µM (doses to about 53.6 µM), actives largely listed as inhibitors; 3.5% of 310,000 active;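 further: Gal4-VP16 expression switched on by copper sulfate through the metallothionein promoter; nearly all actives have a fitted effect of over 50% in size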
ELG1 DNA repair: blocks ELG1-dependent DNA repair in HEK293T cells | 2.3% of 330,000 active | HEK293T ELG1-luciferase reporter, luminescence, 16 h; DNA damage induced by 5-fluorouridine | Potency, µM (highest dose often 46.1 µM), most hits filed as inhibitors; further: nearly all actives have a fitted effect of over 55% in size
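Luminescence from the luciferase reporter, measured 30 min after ONE-Glo reagent at room temperature, was the read-out. Beforehand, 2,000 cells per well were exposed for 16 hr at 37 °C to 5-fluorouridine together with compound or vehicle.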
TSHR antagonist: blocks TSH signaling through the human TSH receptor; 0.2% of 330,000 active; P16473; TSHR-expressing cells, TSH-stimulated cAMP HTRF, 2 h; active compounds read low; activity change, negative = inhibition, % at 11.5 µM; AID 504810;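 active means activity change below a set negative limit, meaning inhibition stronger than a set level, cut at about -70% in these data; inconclusive means activity change between two set negative limits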
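TSHR-expressing cells were treated with compounds, then stimulated with TSH at EC80 (4nM final) for 2 hours at 37 deg C. Cellular cAMP was measured by HTRF competition between lysate cAMP and cAMP-d2 for a cryptate-labelled anti-cAMP antibody.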
Numbers stand for hits; i = inactive; ? = inconclusive; nt = no result shown; [ ] = dose if it differs, or a comment. Unless noted, the call rests on the fitted dose curve; in most records, active means well fitted curve in the direction sought with a large enough effect; inconclusive means small, poorly fitted or top-dose-only effect, or another doubt; inactive means no such curve, though single readings can be large; an effect the other way counts as inactive or inconclusive.

SMILES	RORg inh	Coupling enz	Gal4-VP16 FLuc	ELG1 DNA repair	TSHR antagonist
O=C(N/N=C/c1ccc2c(c1)OCO2)c1ccc2c(c1)OCCO2	i	i	?	?	i
CCOc1ccc(OCC)c(NC(=O)CSc2nc3c(c(=O)n(C)c(=O)n3C)n2C)c1	i	i	i	i	i
O=C(COc1ccccc1Cl)Nc1ccc2oc(=O)ccc2c1	i	i	i	?	i
CC(C)Oc1ccc(Br)cc1/C=N\NC(N)=S	2µM	i	5µM	i	i
Cc1c(C(=O)NCCS(=O)(=O)N2CCN(c3ccccc3F)CC2)cccc1[N+](=O)[O-]	i	i	i	15µM	i
COc1ccc2c(C)c(CC(=O)N3CCN(C(=O)C4COc5ccccc5O4)CC3)c(=O)oc2c1 (stereo unspecified)	i	nt	i	23.1µM	i
CCC1=C2CC[C@H]3C(=O)N(C)C(=O)[C@H]3[C@H]2[C@@]2(C)C(=O)N(CC3CC3)C(=O)N2C1=O	i	i	i	nt	nt
C=C1C(=O)OC2C[C@@]3(C)CCCC(=C)[C@@H]3CC12 (stereo partly specified)	?	i	i	nt	nt
O=c1c2cc(N3CCOCC3)ccc2[nH]c(=S)n1Cc1ccccn1	7.9µM	-41	?	i	i
CCn1c(/C=N/c2nc3ccccc3n2C)nc2ccccc21	12.6µM	i	?	i	i
O=C(Nc1ccc(-c2csc(Nc3cccc(C(F)(F)F)c3)n2)cc1)c1cc([N+](=O)[O-])cc(C(F)(F)F)c1	i	i	i	?	i
CCOC(=O)N1CCN(S(=O)(=O)c2ccc(C(=O)Nc3nc4c(s3)CC(C)CC4)cc2)CC1 (stereo unspecified)	i	i	i	i	i
COc1cccc(OC)c1C(=O)OCCCOC(=O)c1c(OC)cccc1OC	i	nt	i	21µM	i
CC(C)NC(=O)CN1C(=O)c2ccccc2S1(=O)=O	i	i	i	i	i
FC(F)(F)c1cc(CCN2C(=S)NC[C@@H]2Cc2ccccc2)cc(C(F)(F)F)c1	3.55µM	i	2.82µM	i	i
CCC(CC)c1nnc(NC(=O)c2cc(C(=O)OC)cc([N+](=O)[O-])c2)s1	7.1µM	i	?	i	i
CCOC(=O)c1c(C)n(C)c2ccc(OCC(O)CN3CCN(C)CC3)cc12 (stereo unspecified)	i	i	i	i	i
Cc1cc(C)n(CCNC(=O)c2cc(COc3ccc4ncccc4c3)on2)n1	?	i	?	?	i
S=c1[nH]nc(COc2ccccc2)n1/N=C/c1c(Cl)cccc1Cl	3.5µM	i	i	i	i
Cc1ccc(NC(=O)C2CCCN(C(=O)NCc3ccccc3)C2)c(C)c1 (stereo unspecified)	i	i	i	i	i
CCNC(=S)N/N=C/c1cccc(C)c1	0.891µM	i	0.891µM	?	i
Cc1noc(C)c1-c1cc(Nc2ccccc2)ncn1	i	i	i	nt	nt
COC(=O)c1c(C)[nH]c(C(=O)/C=C/c2ccc(C)cc2)c1C	0.32µM	i	4µM	?	i
Cc1ccc(-c2nnn3c2nc(NCCc2ccc(S(N)(=O)=O)cc2)c2ccccc23)cc1	i	i	?	?	i
COc1cccc(C(=S)N2CCCC2)c1OC	?	i	0.079µM	i	i
SMILES	RORg inh	Coupling enz	Gal4-VP16 FLuc	ELG1 DNA repair	TSHR antagonist
COC(=O)c1sccc1NC(=O)Nc1ccc(OC)cc1	i	i	?	i	i
O=C(N/N=C/c1coc2ccc(Cl)cc2c1=O)c1ccc(O)cc1	i	i	i	?	i
Oc1cc(-c2ccccc2)c2ccccc2c1	i	-60.3	i	i	i
CCCCCc1nc2sc3c(c2c(=O)n1NC(=O)c1ccc([N+](=O)[O-])cc1)CC(C)(C)OC3	22µM	i	i	?	i
CC(=O)NC(c1ccc(C)cc1)c1cc(Cl)c2cccnc2c1O (stereo unspecified)	1.12µM	i	0.631µM	?	i
COc1ccc(S(=O)(=O)N2CCN(c3cc(-c4ccccc4)nc4ncnn34)CC2)cc1	?	i	?	21µM	i

Bioassay records: PubChem BioAssay, National Center for Advancing Translational Sciences (NCATS)
